# Results reported in the supplement of paper PMC8728848.
# Shown is part of a subset that was picked to be rich in the strongest signals.
# B1: AT1G15820(NC) (Arabidopsis thaliana) (protein)
# chain: MAMAVSGAVLSGLGSSFLTGGKRGATALASGVGDAIAPFSFGSLLGTQLLLMGWVESKRWVDFFNPDSQSVEWATPWSKTAENFANYTGDQGYPGGRFFDPLGLAGKNRDGVYEPDFEKLERLKLAEIKHSRLAMVAMLIFYFEAGQGKTPLGALGL
# Assays:
# Test in all cases: glycan array binding signal (z-score within array); higher = stronger binding
# Conditions in all cases: glycan notation: IUPAC condensed, linker removed
# Fuc(a1-2)Gal = molecular target: Fuc(a1-2)Gal
# Summary of the method: (§1)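 The binding signal is a Z-score computed within each array. Data were drawn from 3228 arrays in the Consortium for Functional Glycomics database, restricted to those with a known protein sequence. Scores were averaged over arrays of the same protein sequence at different concentrations or buffers, and over linkers, and negative values can be taken as non-binding.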
# [1] = molecular target: Fuc(a1-2)Gal(b1-3)GlcNAc(b1-2)Man(a1-3)[Fuc(a1-2)Gal(b1-3)GlcNAc(b1-2)Man(a1-6)]Man(b1-4)GlcNAc(b1-4)[Fuc(a1-6)]GlcNAc
# Summary of the method: as §1
# [2] = molecular target: Fuc(a1-2)Gal(b1-3)GlcNAc(b1-3)[Neu5Ac(a2-6)Gal(b1-4)GlcNAc(b1-6)]Gal(b1-4)Glc
# Summary of the method: as §1
# [3] = molecular target: Fuc(a1-2)Gal(b1-3)GlcNAc6S
# Summary of the method: as §1
# [4] = molecular target: Fuc(a1-2)Gal(b1-3)[Fuc(a1-4)]GlcNAc
# Summary of the method: as §1
# [5] = molecular target: Fuc(a1-2)Gal(b1-4)GlcNAc(b1-2)Man
# Summary of the method: as §1
# [6] = molecular target: Fuc(a1-2)Gal(b1-4)GlcNAc(b1-3)Gal(b1-4)GlcNAc(b1-3)Gal(b1-4)GlcNAc
# Summary of the method: as §1
# [7] = molecular target: Fuc(a1-2)Gal(b1-4)[Fuc(a1-3)]GlcNAc(b1-2)[Fuc(a1-2)Gal(b1-4)[Fuc(a1-3)]GlcNAc(b1-4)]Man(a1-3)[Fuc(a1-2)Gal(b1-4)[Fuc(a1-3)]GlcNAc(b1-2)Man(a1-6)]Man(b1-4)GlcNAc(b1-4)GlcNAc
# Summary of the method: as §1
# [8] = molecular target: Fuc(a1-2)[Gal(a1-3)]Gal(b1-3)GalNAc
# Summary of the method: as §1
# [9] = molecular target: Fuc(a1-2)[Gal(a1-3)]Gal(b1-3)GlcNAc
# Summary of the method: as §1
# [10] = molecular target: Fuc(a1-2)[Gal(a1-3)]Gal(b1-4)Glc
# Summary of the method: as §1
# [11] = molecular target: Fuc(a1-2)[GalNAc(a1-3)]Gal(b1-4)GlcNAc(b1-6)GalNAc
# Summary of the method: as §1
# [12] = molecular target: Fuc(a1-2)[GalNAc(a1-3)]Gal(b1-4)[Fuc(a1-3)]GlcNAc(b1-3)GalNAc
# Summary of the method: as §1
# [13] = molecular target: Fuc(a1-3)[Gal3S(b1-4)]Glc
# Summary of the method: as §1
# Gal(a1-3)Gal(b1-4)GlcNAc = molecular target: Gal(a1-3)Gal(b1-4)GlcNAc
# Summary of the method: as §1
# [14] = molecular target: Gal(a1-3)[Gal(a1-4)]Gal(b1-4)GlcNAc
# Summary of the method: as §1
# [15] = molecular target: Gal(b1-3)GalNAc(a1-3)[Fuc(a1-2)]Gal(b1-4)GlcNAc
# Summary of the method: as §1
# [16] = molecular target: Gal(b1-3)GlcNAc(a1-6)Gal(b1-4)GlcNAc
# Summary of the method: as §1
# [17] = molecular target: Gal(b1-3)GlcNAc(b1-3)Gal(b1-4)GlcNAc(b1-6)[Gal(b1-3)GlcNAc(b1-3)]Gal(b1-4)Glc
# Summary of the method: as §1
# [18] = molecular target: Gal(b1-3)GlcNAc(b1-3)GalNAc
# Summary of the method: as §1
# [19] = molecular target: Gal(b1-3)GlcNAc(b1-6)[Gal(b1-3)]GalNAc
# Summary of the method: as §1
# [20] = molecular target: Gal(b1-3)[Fuc(a1-4)]GlcNAc(b1-2)Man
# Summary of the method: as §1
# [21] = molecular target: Gal(b1-4)GlcNAc(b1-3)Gal(b1-4)Glc
# Summary of the method: as §1
# [22] = molecular target: Gal(b1-4)GlcNAc(b1-3)Gal(b1-4)GlcNAc(b1-3)Gal(b1-4)GlcNAc(b1-3)Gal(b1-4)GlcNAc(b1-2)Man(a1-3)[Gal(b1-4)GlcNAc(b1-3)Gal(b1-4)GlcNAc(b1-3)Gal(b1-4)GlcNAc(b1-3)Gal(b1-4)GlcNAc(b1-2)Man(a1-6)]Man(b1-4)GlcNAc(b1-4)GlcNAc
# Summary of the method: as §1
# [23] = molecular target: Gal(b1-4)GlcNAc(b1-3)Gal(b1-4)GlcNAc(b1-3)Gal(b1-4)GlcNAc(b1-3)Gal(b1-4)GlcNAc(b1-3)Gal(b1-4)GlcNAc(b1-2)Man(a1-3)[Gal(b1-4)GlcNAc(b1-3)Gal(b1-4)GlcNAc(b1-3)Gal(b1-4)GlcNAc(b1-3)Gal(b1-4)GlcNAc(b1-3)Gal(b1-4)GlcNAc(b1-2)Man(a1-6)]Man(b1-4)GlcNAc(b1-4)GlcNAc
# Summary of the method: as §1
# [24] = molecular target: Gal(b1-4)GlcNAc(b1-3)Gal(b1-4)GlcNAc(b1-3)[Gal(b1-4)GlcNAc(b1-3)Gal(b1-4)GlcNAc(b1-6)]GalNAc
# Summary of the method: as §1
# GalNAc(b1-3)GlcNAc = molecular target: GalNAc(b1-3)GlcNAc
# Summary of the method: as §1
# GalNAc(b1-4)GlcNAc = molecular target: GalNAc(b1-4)GlcNAc
# Summary of the method: as §1
# [25] = molecular target: GalNAc(b1-4)GlcNAc(b1-2)Man
# Summary of the method: as §1
# [26] = molecular target: GlcNAc(a1-4)Gal(b1-4)GlcNAc(b1-3)Gal(b1-4)GlcNAc(b1-3)Gal(b1-4)GlcNAc
# Summary of the method: as §1
# [27] = molecular target: GlcNAc(a1-6)Gal(b1-4)GlcNAc
# Summary of the method: as §1
# [28] = molecular target: GlcNAc(b1-3)Gal(b1-4)GlcNAc(b1-2)[GlcNAc(b1-3)Gal(b1-4)GlcNAc(b1-6)]Man(a1-6)[GlcNAc(b1-3)Gal(b1-4)GlcNAc(b1-2)Man(a1-3)]Man(b1-4)GlcNAc(b1-4)GlcNAc
# Summary of the method: as §1
# [29] = molecular target: GlcNAc(b1-3)Gal(b1-4)GlcNAc(b1-3)Gal(b1-4)GlcNAc(b1-2)Man(a1-3)[GlcNAc(b1-3)Gal(b1-4)GlcNAc(b1-3)Gal(b1-4)GlcNAc(b1-2)Man(a1-6)]Man(b1-4)GlcNAc(b1-4)[Fuc(a1-6)]GlcNAc
# Summary of the method: as §1
# [30] = molecular target: GlcNAc(b1-4)Gal(b1-4)GlcNAc
# Summary of the method: as §1
# GlcNAc(b1-4)GlcNAc = molecular target: GlcNAc(b1-4)GlcNAc
# Summary of the method: as §1
# [31] = molecular target: GlcNAc(b1-4)GlcNAc(b1-4)GlcNAc(b1-4)GlcNAc(b1-4)GlcNAc
# Summary of the method: as §1
# [32] = molecular target: Neu5Ac(a2-3)Gal(b1-3)GalNAc(b1-4)[Neu5Ac(a2-3)]Gal(b1-4)Glc
# Summary of the method: as §1
# [33] = molecular target: Neu5Ac(a2-3)Gal(b1-3)[Fuc(a1-4)]GlcNAc(b1-3)Gal(b1-3)[Fuc(a1-4)]GlcNAc
# Summary of the method: as §1
# [34] = molecular target: Neu5Ac(a2-3)Gal(b1-4)GlcNAc(b1-2)Man(a1-3)[Neu5Ac(a2-3)Gal(b1-4)GlcNAc(b1-2)Man(a1-6)]Man(b1-4)GlcNAc(b1-4)[Fuc(a1-6)]GlcNAc
# Summary of the method: as §1
# [35] = molecular target: Neu5Ac(a2-3)Gal(b1-4)GlcNAc6S
# Summary of the method: as §1
# [36] = molecular target: Neu5Ac(a2-3)[GalNAc(b1-4)]Gal(b1-4)GlcNAc
# Summary of the method: as §1
# Neu5Ac(a2-6)Gal(b1-4)Glc = molecular target: Neu5Ac(a2-6)Gal(b1-4)Glc
# Summary of the method: as §1
# [37] = molecular target: Neu5Ac(a2-6)Gal(b1-4)GlcNAc
# Summary of the method: as §1
# [38] = molecular target: Neu5Ac(a2-6)Gal(b1-4)GlcNAc(b1-2)Man(a1-3)[GlcNAc(b1-2)Man(a1-6)]Man(b1-4)GlcNAc(b1-4)GlcNAc
# Summary of the method: as §1
# [39] = molecular target: Neu5Ac(a2-6)Gal(b1-4)GlcNAc(b1-2)Man(a1-3)[Neu5Ac(a2-6)Gal(b1-4)GlcNAc(b1-2)Man(a1-6)]Man(b1-4)GlcNAc(b1-4)[Fuc(a1-6)]GlcNAc
# Summary of the method: as §1
# [40] = molecular target: Neu5Ac(a2-6)Gal(b1-4)GlcNAc(b1-2)[Neu5Ac(a2-6)Gal(b1-4)GlcNAc(b1-4)]Man(a1-3)[GlcNAc(b1-4)][Neu5Ac(a2-6)Gal(b1-4)GlcNAc(b1-2)[Neu5Ac(a2-6)Gal(b1-4)GlcNAc(b1-6)]Man(a1-6)]Man(b1-4)GlcNAc(b1-4)GlcNAc
# Summary of the method: as §1
# [41] = molecular target: Neu5Ac(a2-6)Gal(b1-4)GlcNAc(b1-3)[Neu5Ac(a2-6)Gal(b1-4)GlcNAc(b1-6)]GalNAc
# Summary of the method: as §1
# [42] = molecular target: Neu5Ac(a2-6)Gal(b1-4)GlcNAc6S
# Summary of the method: as §1
# [43] = molecular target: Neu5Ac(a2-6)GlcNAc(b1-4)GlcNAc(b1-4)GlcNAc
# Summary of the method: as §1
# [44] = molecular target: Neu5Ac(a2-8)Neu5Ac(a2-3)Gal(b1-3)GalNAc(b1-4)[Neu5Ac(a2-8)Neu5Ac(a2-3)]Gal(b1-4)Glc
# Summary of the method: as §1
# Neu5Gc(a2-6)GalNAc = molecular target: Neu5Gc(a2-6)GalNAc
# Summary of the method: as §1
binder,measurement,setting,value
B1,glycan array binding signal (z-score),Fuc(a1-2)Gal,4.29
same,glycan array binding signal (z-score),[1],3.01
same,glycan array binding signal (z-score),[2],-0.346
same,glycan array binding signal (z-score),[3],-0.5
same,glycan array binding signal (z-score),[4],-0.307
same,glycan array binding signal (z-score),[5],0.457
same,glycan array binding signal (z-score),[6],-0.439
same,glycan array binding signal (z-score),[7],-0.506
same,glycan array binding signal (z-score),[8],0.211
same,glycan array binding signal (z-score),[9],-0.395
same,glycan array binding signal (z-score),[10],-0.243
same,glycan array binding signal (z-score),[11],-0.49
same,glycan array binding signal (z-score),[12],4.75
same,glycan array binding signal (z-score),[13],-0.315
same,glycan array binding signal (z-score),Gal(a1-3)Gal(b1-4)GlcNAc,-0.211
same,glycan array binding signal (z-score),[14],4.55
same,glycan array binding signal (z-score),[15],-0.432
same,glycan array binding signal (z-score),[16],-0.36
same,glycan array binding signal (z-score),[17],5.77
same,glycan array binding signal (z-score),[18],-0.541
same,glycan array binding signal (z-score),[19],-0.208
same,glycan array binding signal (z-score),[20],-0.282
same,glycan array binding signal (z-score),[21],3.65
same,glycan array binding signal (z-score),[22],0.202
same,glycan array binding signal (z-score),[23],0.01
same,glycan array binding signal (z-score),[24],4.39
same,glycan array binding signal (z-score),GalNAc(b1-3)GlcNAc,-0.221
same,glycan array binding signal (z-score),GalNAc(b1-4)GlcNAc,7.2
same,glycan array binding signal (z-score),[25],-0.306
same,glycan array binding signal (z-score),[26],-0.156
same,glycan array binding signal (z-score),[27],-0.626
same,glycan array binding signal (z-score),[28],0.582
same,glycan array binding signal (z-score),[29],2.99
same,glycan array binding signal (z-score),[30],0.405
same,glycan array binding signal (z-score),GlcNAc(b1-4)GlcNAc,-0.216
same,glycan array binding signal (z-score),[31],4.7
same,glycan array binding signal (z-score),[32],-0.581
same,glycan array binding signal (z-score),[33],-0.555
same,glycan array binding signal (z-score),[34],-0.329
same,glycan array binding signal (z-score),[35],-0.18
same,glycan array binding signal (z-score),[36],-0.475
same,glycan array binding signal (z-score),Neu5Ac(a2-6)Gal(b1-4)Glc,-0.637
same,glycan array binding signal (z-score),[37],-0.363
same,glycan array binding signal (z-score),[38],-0.052
same,glycan array binding signal (z-score),[39],0.316
same,glycan array binding signal (z-score),[40],-0.4
same,glycan array binding signal (z-score),[41],-0.424
same,glycan array binding signal (z-score),[42],-0.322
same,glycan array binding signal (z-score),[43],-0.481
same,glycan array binding signal (z-score),[44],5.08
same,glycan array binding signal (z-score),Neu5Gc(a2-6)GalNAc,-0.493
